Test results from PubChem BioAssay AID540321 (Johns Hopkins Ion Channel Center, 2011).
The source made the active and inactive calls.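 How the source made its calls: active means Inhibition of the Kir2.1 potassium channel over 30% at some tested dose, plus a fitted dose response curve; inactive means no Kir2.1 inhibition at any dose, or no curve fitted.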

Biological target: Inward rectifier potassium channel 2 (Mus musculus) (UniProt P35561)
Experiment: Kir2.1 channel inhibition, specificity check, SAR follow-up, selectivity assay for KCNK9 inhibitor project, cell-based, FluxOR thallium flux, CRC round 2 (AID 540321)
Details: Kir2.1-expressing cells; series mostly up to 30 µM

Inward rectifier potassium channel 2 (Mus musculus), sequence (P35561 whole entry, looked up): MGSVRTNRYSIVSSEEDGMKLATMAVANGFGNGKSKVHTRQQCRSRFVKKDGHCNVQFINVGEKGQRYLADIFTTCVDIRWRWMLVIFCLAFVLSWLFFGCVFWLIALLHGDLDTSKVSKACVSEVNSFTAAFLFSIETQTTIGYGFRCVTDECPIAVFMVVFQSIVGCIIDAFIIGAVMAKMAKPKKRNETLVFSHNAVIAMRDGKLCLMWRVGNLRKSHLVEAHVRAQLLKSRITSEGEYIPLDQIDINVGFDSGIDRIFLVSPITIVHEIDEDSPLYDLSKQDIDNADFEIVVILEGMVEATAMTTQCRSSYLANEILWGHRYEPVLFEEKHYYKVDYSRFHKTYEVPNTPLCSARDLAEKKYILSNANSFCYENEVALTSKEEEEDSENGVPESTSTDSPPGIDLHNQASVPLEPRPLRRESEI

| Structure (SMILES) | outcome |
| --- | --- |
| Cc1ccc(-c2n[nH]c(=S)n2C(C)C2CC3CCC2C3)cc1 (stereo not given) | inactive |
| CCOc1ccccc1NC(=O)c1cccc(NC(=O)c2ccc(OC)cc2)c1 | inactive |
| COc1ccccc1C(=O)Nc1cccc(NC(=O)c2ccccc2C)c1 | inactive |
| CCOc1ccccc1NC(=O)c1cccc(NC(=O)c2ccc(C(F)(F)F)cc2)c1 | inactive |
| COc1ccccc1-c1n[nH]c(=S)n1C(C)C1CC2CCC1C2 (stereo not given) | inactive |
| O=C(Nc1ccccc1Cl)c1cccc(NC(=O)C2CCCC2)c1 | inactive |
| COc1ccccc1C(=O)Nc1cccc(NC(=O)c2cccc(C)c2)c1 | inactive |
| CCOc1ccccc1C(=O)Nc1cccc(NC(=O)c2ccccc2C(F)(F)F)c1 | inactive |
| CCOc1cccc(NC(=O)c2cccc(NC(=O)C3CCCC3)c2)c1 | inactive |
| COc1ccccc1NC(=O)c1cccc(NC(=O)c2ccccc2)c1 | inactive |
| O=C(Nc1cccc(NC(=O)c2cccnc2)c1)c1ccccc1 | inactive |
| COc1ccccc1NC(=O)c1cccc(NC(=O)c2ccccc2OC)c1 | inactive |
| CC(C1CC2CCC1C2)n1c(-c2cccc(Cl)c2)n[nH]c1=S (stereo not given) | inactive |
| CCOc1ccccc1NC(=O)c1cccc(NC(=O)c2ccccc2Cl)c1 | inactive |
| CCOc1ccccc1NC(=O)c1cccc(NC(=O)c2ccccc2C(F)(F)F)c1 | inactive |
| CC(c1ccco1)n1c(-c2ccoc2)n[nH]c1=S (stereo not given) | inactive |
| CCOc1ccccc1C(=O)Nc1cccc(NC(=O)c2cccc(C)c2)c1 | inactive |
| COc1cccc(C(=O)Nc2cccc(NC(=O)c3ccccc3)c2)c1 | inactive |

| Structure (SMILES) | outcome |
| --- | --- |
| CCOc1ccccc1NC(=O)c1cccc(NC(=O)C(C)(C)C)c1 | inactive |
| COc1ccc(C(=O)Nc2cccc(NC(=O)c3cccc(C)c3)c2)cc1 | inactive |
| CN(C)c1ccc(C(=O)Nc2cccc(NC(=O)c3ccccc3)c2)cc1 | inactive |
| CCOc1ccc(NC(=O)c2cccc(NC(=O)C3CCCC3)c2)cc1 | inactive |
| Cc1cccc(C(=O)Nc2cccc(NC(=O)c3cccc(Cl)c3)c2)c1 | inactive |
| Cc1cccc(C(=O)Nc2cccc(NC(=O)c3ccc(C(C)(C)C)cc3)c2)c1 | inactive |
| CCOc1ccccc1NC(=O)c1cccc(NC(=O)c2cccc(Cl)c2)c1 | inactive |
| CCOc1ccccc1NC(=O)c1cccc(NC(=O)c2ccc(Cl)cc2)c1 | inactive |
| CC(C1CC2CCC1C2)n1c(-c2ccoc2)n[nH]c1=S (stereo not given) | inactive |
| COc1cccc(-c2n[nH]c(=S)n2C(C)C2CC3CCC2C3)c1 (stereo not given) | inactive |
| O=C(Nc1cccc(NC(=O)c2ccccn2)c1)c1ccccc1 | inactive |
| CC(C1CC2CCC1C2)n1c(-c2ccsc2)n[nH]c1=S (stereo not given) | inactive |
| Cc1cccc(C(=O)Nc2cccc(NC(=O)c3ccc(N(C)C)cc3)c2)c1 | inactive |
| O=C(Nc1cccc(NC(=O)C2CCCCC2)c1)c1ccccc1 | inactive |
| Cc1cccc(C(=O)Nc2cccc(NC(=O)c3ccc(C(F)(F)F)cc3)c2)c1 | inactive |
| CCOc1ccccc1NC(=O)c1cccc(NC(=O)c2cccc(C)c2)c1 | inactive |
| CC(C1CC2CCC1C2)n1c(-c2ccccc2)n[nH]c1=S (stereo not given) | inactive |
